Measured values from PubChem BioAssay (NCATS).
Inconclusive results are not listed. Where a call stands in place of a potency, no number is given. Calls of active or inactive are those of the source. Calls follow the shape of the dose curve; as a rule, active = well fitted curve in the direction sought with a large enough effect; inconclusive = small, poorly fitted or top-dose-only effect, or another doubt; inactive = no such curve, though single readings can be large; an effect the other way counts as inactive or inconclusive.

Key:
[1] = target: Aldehyde dehydrogenase, mitochondrial (Homo sapiens) (UniProt P05091); test: qHTS for Inhibitors of the Aldehyde Dehydrogenase Family (ALDH2) Primary screen (AID 2061308); settings: ALDH2 enzyme inhibition qHTS, 1536-well; series mostly up to 56 µM; also: nearly all actives have a fitted effect of over 55% in size
[2] = target: Retinaldehyde dehydrogenase 3 (Homo sapiens) (UniProt P47895); test: qHTS for Inhibitors of the Aldehyde Dehydrogenase Family (ALDH1A3) Primary screen (AID 2061315); settings: ALDH inhibition qHTS; series mostly up to 56 µM

SMILES	Potency [1]	Potency [2]
CC(C)(O)/C=C/C(=O)[C@](C)(O)[C@H]1[C@H](O)C[C@@]2(C)[C@@H]3CC=C4[C@@H](C[C@H](O[C@@H]5O[C@H](CO)[C@@H](O)[C@H](O)[C@H]5O)C(=O)C4(C)C)[C@]3(C)C(=O)C[C@]12C	inactive	inactive
Cc1cc2c(s1)c1cnn(Cc3cc(F)c(F)c(F)c3)c(=O)c1n2C	inactive	inactive
CCCn1c(C)nc2c(NCCN(C(C)C)C(C)C)nc(C)nc21	inactive	inactive
COc1cc(OC)cc(-c2nnc3n2N=C(c2ccc(OC)cc2OC)CS3)c1	inactive	inactive
COc1cccc(NC(=S)N2CCN(c3ccc4ccccc4n3)CC2)n1	inactive	inactive
O=C(COC(=O)CNC(=O)C1CCCCC1)Nc1cc(C(F)(F)F)ccc1Cl	inactive	inactive
CC(C)(C)c1ccc(-c2nc(SCCCOc3ccccc3)n3[nH]c(=O)cc3n2)cc1	inactive	inactive
O=C(Nc1nc(Nc2cc(F)cc(F)c2)nc(NC2CCCC2)n1)OCc1ccccc1	inactive	inactive
CC(=O)c1ccc(N2CCN(S(=O)(=O)c3ccc4c(c3)CC(C)N4C(C)=O)CC2)cc1 (centres undefined)	inactive	inactive
Cc1sc(NC(=O)Cc2ccc3c(c2)OCO3)nc1-c1ccc2c(c1)CCN2C(=O)C1CCCCC1	inactive	inactive
NC(N)=NCCC[C@H](NC(=O)CNC(=O)c1ccccc1)C(=O)Nc1cc(C(F)(F)F)ccc1Cl	inactive	inactive
COc1ccc(O)c(CNc2ccc(S(=O)(=O)Nc3nccs3)cc2)c1	inactive	inactive
